The whole screen tested about 16,000 compounds, of which about 5,700 (36%) were called active. About 24% were inconclusive and are not listed. This is one part of the list. A number with no mark means an inactive call. Calls follow the shape of the dose curve; as a rule, active = well fitted curve in the direction sought with a large enough effect; inconclusive = small, poorly fitted or top-dose-only effect, or effect the other way; inactive = no such curve, though single readings can be large or run the other way.
target: Cytochrome P450 1A2 (Homo sapiens) (UniProt P05177); test: Cytochrome panel assay with activity outcomes; conditions: recombinant CYP, pro-luciferin dealkylation, luminescence, p450-cyp1a2; series mostly up to 57.1 µM; activity, negative = inhibition: at the top concentration
Sequence (P05177 whole entry, looked up): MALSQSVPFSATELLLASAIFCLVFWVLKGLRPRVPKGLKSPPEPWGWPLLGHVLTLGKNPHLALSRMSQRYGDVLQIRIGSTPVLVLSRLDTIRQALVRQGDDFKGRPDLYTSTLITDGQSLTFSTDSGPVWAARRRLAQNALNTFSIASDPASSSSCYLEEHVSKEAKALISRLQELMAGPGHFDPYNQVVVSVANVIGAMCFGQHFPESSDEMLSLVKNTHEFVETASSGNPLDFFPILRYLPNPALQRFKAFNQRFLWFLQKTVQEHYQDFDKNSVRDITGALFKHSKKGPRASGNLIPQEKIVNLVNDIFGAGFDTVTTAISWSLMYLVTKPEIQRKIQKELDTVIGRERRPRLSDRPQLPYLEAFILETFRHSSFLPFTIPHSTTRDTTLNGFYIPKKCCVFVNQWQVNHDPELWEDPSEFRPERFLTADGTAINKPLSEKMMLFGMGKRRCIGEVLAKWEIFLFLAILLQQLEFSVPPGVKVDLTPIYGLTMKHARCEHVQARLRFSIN
% is scaled to controls: 0 for no effect and ±100 for the full control effect.

Compound | AC50 | activity, negative = inhibition
NCCCc1ccc2oc3ccccc3c2c1 | 0.0316 µM (active) | 
O=C(/C=C/c1ccc(Cl)cc1)NCCN1CCOCC1 |  | -28.6%
COc1cc(Cl)c(C)cc1NC(=O)CNC(=O)Cn1cnc2ccccc2c1=O |  | -7.13%
CCOC(=O)C1=NOC(CNC(=O)C2=NOC(CNC(=O)c3c(-c4ccccc4Cl)noc3C)C2)C1 (stereo not drawn) |  | 2.92%
CNC(=O)CCc1nc(-c2ccc(C(C)(C)C)cc2)no1 | 6.31 µM (active) | 
CNc1cc(-c2ccccc2C)ncn1 | 10 µM (active) | 
CC(C)(C)CC(C)(C)c1ccc(O)c(C[N+](C)(C)[O-])c1 |  | -17.9% [at 2.29 µM]
Cc1cc(C)c(NC(=O)C2CCCN2C)c(C)c1 (stereo not drawn) |  | -11.5%
O=C(O)[C@H]1CCCNC1 |  | -5.56%
COc1ccc(Cc2n[nH]c(=O)c3ccccc23)cc1OC |  | 7.79%
COc1ccc(N2CCN(Cc3nc4c(c(=O)[nH]c(=O)n4C)n3CCCc3ccccc3)CC2)cc1 |  | -8.33%
COc1ccc(-c2noc(C3CCCN(C(=O)c4ccccc4OC)C3)n2)cc1OC (stereo not drawn) |  | -31.5%
CSc1nc(N)nc(-c2cccs2)c1C#N | 2 µM (active) | 
O=C1CC(c2cccs2)c2cc3c(cc2N1)OCO3 (stereo not drawn) | 0.631 µM (active) | 
Cc1cc(NC(=O)COc2ccc(Cl)cc2Cl)n(-c2ccccc2)n1 | 1.78 µM (active) | 
O=C(c1ccco1)N1CCC2(CC1)CCN(c1cccc(-c3ccccc3)c1)CC2 | 15.8 µM (active) | 
CC(C)[C@H]1C(=O)C(C(N)=O)=C(O)[C@]2(O)C(=O)C3=C(O)c4c(O)ccc(N(C)C)c4C[C@H]3C[C@@H]12 |  | -1.01%
O=C(NC1(C(F)(F)F)NC(=O)N(Cc2cccnc2)C1=O)c1ccccc1 (stereo not drawn) | 6.31 µM (active) | 
Cc1noc(C)c1-c1cc(N(C)C)ncn1 | 3.16 µM (active) | 
COc1ccc(S(=O)(=O)N(CC(=O)NCC2CCCO2)c2ccc(F)cc2)cc1OC (stereo not drawn) |  | 0.0002%
CNc1ccnc(-c2c(C)noc2C)n1 | 1.26 µM (active) | 
O=C1[C@H]2[C@H]3[C@H](O)[C@H](O)C/C(=N/OC[C@@H](O)COCc4ccco4)[C@H]3CC[C@@H]2C(=O)N1Cc1ccccc1 |  | -10.7% [at 11.4 µM]
Cc1c(N2CCCC2)cc2c(c1NC(=O)c1ccccc1Cl)C(C)(C)CC2(C)C |  | -13.1% [at 2.29 µM]
COCC(=O)N1CCC2(CC1)CCN(c1ncccn1)CC2 |  | 1.86%

Compound | AC50 | activity, negative = inhibition
FC(F)(F)c1cc(-c2ccco2)nc(NCCc2ccccc2)n1 | 2.82 µM (active) | 
O=C(O)CSc1nnc2c3ccccc3c3ccccc3c2n1 | 0.0794 µM (active) | 
COCc1nnc(NC(=O)c2ccc(S(=O)(=O)N3CCCCCC3)cc2)o1 |  | -9.54%
O=C(O)c1ccc(C(=O)c2ccccc2C(=O)O)cc1C(=O)O |  | 2.76% [at 11.4 µM]
O=C(c1ccccc1)c1nn(-c2ccccc2)c(=O)cc1C(F)(F)F | 0.501 µM (active) | 
O=c1c2cc(Br)ccc2[nH]c(=S)n1Cc1cccnc1 | 0.251 µM (active) | 
CC(C)OC(=O)CSc1nc(-c2ccc(F)cc2)nc2ccc(F)cc12 | 1.12 µM (active) | 
CCOC(=O)c1cnc2ccc(C)cc2c1Sc1ccccc1C(=O)OC | 3.55 µM (active) | 
CN(C)Cc1cc(O)c(O)c(CN(C)C)c1 |  | -8.6% [at 11.4 µM]
O=C(Cc1cccc2ccccc12)N/N=C/c1ccc(Sc2nc3ccccc3s2)o1 |  | -12.4%
FC(F)(F)c1nc2ccccc2nc1N/N=C/c1ccc(Cl)cc1 | 1.41 µM (active) | 
Cc1nn(C)cc1CNC(=O)CCC(=O)O |  | -0.742%
COC(=O)CSc1nc(C)cc(C(F)(F)F)c1C#N | 2 µM (active) | 
COc1ccc(CNC(=O)C2CC(c3cccc([N+](=O)[O-])c3)=NO2)cc1 (stereo not drawn) | 15.8 µM (active) | 
CC(C)N(CCNC(=O)C1CCC(=O)N1Cc1ccc(F)cc1)Cc1ccccc1 (stereo not drawn) |  | -25.1%
O=c1cc(CO)oc(CN2CCCC2)c1O |  | -5.92%
COC(=O)c1cccc(NC(=O)CCCOc2ccccc2)c1 | 0.891 µM (active) | 
Cc1cccc(OCCCC(=O)Nc2ccc(N3CCCCC3)cc2)c1 |  | -15.4%
NCCCc1c(-c2ccccc2)nc(N)[nH]c1=O |  | 9.63% [at 11.4 µM]
Cc1cc(C)cc(C(=N)c2ccccc2Cc2cccc3ccccc23)c1 |  | -5.4% [at 2.29 µM]
N#CCCn1c(=O)c(-c2cccc(C#N)c2)nc2cnc(Oc3cccc(Cl)c3)nc21 |  | -17.1%
COCC(=O)N1CCC2(CCCN(c3ncccn3)C2)CC1 |  | -20.4%
Cc1cnn(-c2cc(N/N=C/c3ccccc3F)ncn2)c1 | 0.562 µM (active) | 
CS(=O)(=O)N1CCN(c2ccccc2NC(=O)c2ccc(Br)o2)CC1 | 14.1 µM (active) | 

Compound | AC50 | activity, negative = inhibition
O=C(c1ccco1)N1CCC[C@@]2(CCN(Cc3nccs3)C2)C1 |  | -14.9%
CCOC(=O)C(C)(C)[C@H](O)C(C)C |  | -1.66% [at 11.4 µM]
CN(C)c1ncc2nc(-c3cc(F)cc(F)c3)c(=O)n(CCC#N)c2n1 |  | -15.7%
CC1CC/C(=C\c2ccc3c(c2)OCO3)C(=O)/C1=C/c1ccc2c(c1)OCO2 (stereo not drawn) | 3.55 µM (active) | 
CCNc1ncc2nc(-c3ccc(Cl)cc3)c(=O)n(C)c2n1 | 0.398 µM (active) | 
Cc1cc(=O)oc(C)c1C(=O)NCc1ccccn1 | 12.6 µM (active) | 
O=c1[nH][nH]cc1C=Nc1ccccc1O | 10 µM (active) | 
O=C1c2ccccc2-c2n[nH]c3cccc1c23 | 0.0158 µM (active) | 
CCOC(=O)CSC1=NC(=O)/C(=C\c2ccc(Cl)cc2)S1 | 3.55 µM (active) | 
COc1ccc(CNc2ncncc2-c2ccccc2OC)c(OC)c1 | 5.01 µM (active) | 
O=C(c1cnccn1)N1CCC2(CCCN(c3ncccn3)C2)CC1 |  | -20.1%
CCNc1ncc2nc(-c3ccc(F)cc3)c(=O)n(C)c2n1 | 0.501 µM (active) | 
Cc1cc(=O)oc(C)c1C(=O)NCc1cccnc1 | 4.47 µM (active) | 
COCC(=O)N1CCC[C@@]2(CCN(Cc3ccc(C#N)cc3)C2)C1 | inactive | 
CCCn1nnnc1-c1cc(Cl)cc(Cl)c1 | 2.82 µM (active) | 
CC(=O)c1ccc(-n2nnnc2SCC(=O)Nc2cccc(NC(=O)c3ccco3)c2)cc1 | 0.501 µM (active) | 
Nc1ncnc2c1ncn2CCCCC(=O)O |  | -3.15% [at 11.4 µM]
O=C(Cc1ccccc1)NCCSCc1ccc(Cl)cc1 | 7.08 µM (active) | 
COC(=O)Cn1c(CN(Cc2ccccc2)Cc2ccccc2)nc2c1c(=O)[nH]c(=O)n2C |  | -13.7%
COc1cccc(C2C(C(=O)c3cc4ccccc4o3)=C(O)C(=O)N2c2cc(C)on2)c1OC (stereo not drawn) |  | -22.3%
COC(=O)[C@@]1(Cc2ccc(OC)cc2)[C@@H]2[C@@H](CC(=O)[C@H]2CC(=O)C(=O)N2CCCC2)CN1C(=O)c1ccccc1 |  | -20.3%
CN(C)c1ccc(N=Cc2nc(-c3ccccc3)oc2O)cc1 | 0.398 µM (active) | 
COC(=O)COc1ccc2c(-c3cccc([N+](=O)[O-])c3)cc(=O)oc2c1 | 2 µM (active) | 
NC([N-]/N=C/c1ccccn1)=[S]=[Fe].O=S(=O)(O)O |  | 15.8% [at 2.29 µM]

Compound | AC50 | activity, negative = inhibition
CC(=O)Nc1ccc(N2CCCCC2)c(C(=O)Nc2cccc(C)c2)c1 | 14.1 µM (active) | 
CC(=O)NNC(=O)C(O)(c1ccccc1)c1ccccc1 |  | 11.7%
CO[C@H]1C[C@@H]2C[C@H](O)C[C@@H](CC(=O)O[C@@H](/C=C\CC(C)C)C[C@@H]3CC[C@H](C)[C@@H](C1)O3)O2 |  | -2.91% [at 11.4 µM]
COC(=O)C/C=C\[C@@H](C)[C@@H](CO)NS(=O)(=O)c1ccc(C)cc1 |  | -0.334% [at 11.4 µM]
COc1cc(C(=O)NC(=S)Nc2ccc(Cl)c(C(=O)O)c2)cc(OC)c1OC |  | -16.2%
COc1ccc(C2C(C#N)=C(N)OC3=C2C(=O)CC(C)(C)C3)c([N+](=O)[O-])c1OC (stereo not drawn) |  | -9.67%
c1ccc(Nc2ncncc2-c2ccoc2)cc1 | 1 µM (active) | 
Nc1ccc(C(=O)C[C@H](N)C(=O)O)cc1O |  | -4.16% [at 11.4 µM]
COc1cccc([C@@H]2Oc3ccc(OC)cc3/C(=N/OC[C@@H](C)[C@H](OCc3ccccc3)C(C)C)[C@@H]2O)c1 |  | -6.71% [at 11.4 µM]
Cc1cc(-c2ccccc2)[nH]c(=O)c1S(=O)(=O)c1ccc(Cl)cc1 |  | -18.9%
N#Cc1cccc(-c2nccc(NCc3ccccc3)n2)c1 | 0.501 µM (active) | 
CC(C)(C)NS(=O)(=O)c1ccc(NC(=O)NC2CCCCC2)cc1 |  | -10.9%
COC(=O)c1ccc(C2C(Oc3ccccc3)C(=O)N2CCc2ccc(OC)c(OC)c2)cc1 (stereo not drawn) |  | 4.21%
CCc1ccc(N2CC(C)Cn3c2nc2c3c(=O)n(CCN3CCOCC3)c(=O)n2C)cc1 (stereo not drawn) |  | -20.6%
Cc1cccn2c(=O)c(/C=N/O)c(N3CCCC3)nc12 | 0.891 µM (active) | 
O=c1[nH]c(=O)c2nc3ccccc3nc2[nH]1 | 12.6 µM (active) | 
CS/C(N)=N/N=C/c1ccc([N+](=O)[O-])cc1 | 14.1 µM (active) | 
O=C(CSc1nc2ccccc2s1)N1c2ccccc2Sc2ccc(C(F)(F)F)cc21 | 1.12 µM (active) | 
CSc1nc(Oc2ccc(F)cc2)c2ccccc2n1 | 0.794 µM (active) | 
Cc1noc(C)c1-c1ccc2ncnc(N(C)C)c2c1 | 0.631 µM (active) | 
CCC[C@H]1C[C@H](C(=O)N[C@H]([C@@H]2O[C@H](SC)[C@@H](O)[C@H](O)[C@@H]2O)[C@H](C)O)N(C)C1 |  | -2.92% [at 25.6 µM]

Reference: PubChem BioAssay AID1851 (National Center for Advancing Translational Sciences (NCATS), 2009)
